From PubChem BioAssay AID2551 (National Center for Advancing Translational Sciences (NCATS), 2010)
The campaign covered roughly 310,000 compounds. About 17,000 (5.5%) were called active. A call without a number means that no potency is given here. Another 11% or so got no clear call; they are omitted. The call rests on the fitted dose curve; in most records, active means well fitted inhibition curve with a large enough effect; inconclusive means small, poorly fitted or top-dose-only effect, or effect the other way; inactive means no such curve, though single readings can be large or run the other way. Many of the other results were omitted from the sample, so actives are more common in it than they were.

biological target: Nuclear receptor ROR-gamma (Mus musculus) (UniProt P51450); assay: qHTS for inhibitors of ROR gamma transcriptional activity; settings: Drosophila S2 Gal4-RORgamma UAS-luciferase reporter, 20 h; series mostly up to 53.6 µM; further: nearly all actives have a fitted effect of over 60% in size
How it was run: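 Schneider cells (Drosophila), stable Gal4 DBD–ROR gamma + UAS-luc; 1 hr cmpd preincubation; Cu2+ induction 700 uM final; 20 hr ambient; luminescence.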
Potency means the concentration at half of the fitted maximal effect.

Nuclear receptor ROR-gamma (Mus musculus), sequence (P51450 whole entry, looked up, the tested form may be a part): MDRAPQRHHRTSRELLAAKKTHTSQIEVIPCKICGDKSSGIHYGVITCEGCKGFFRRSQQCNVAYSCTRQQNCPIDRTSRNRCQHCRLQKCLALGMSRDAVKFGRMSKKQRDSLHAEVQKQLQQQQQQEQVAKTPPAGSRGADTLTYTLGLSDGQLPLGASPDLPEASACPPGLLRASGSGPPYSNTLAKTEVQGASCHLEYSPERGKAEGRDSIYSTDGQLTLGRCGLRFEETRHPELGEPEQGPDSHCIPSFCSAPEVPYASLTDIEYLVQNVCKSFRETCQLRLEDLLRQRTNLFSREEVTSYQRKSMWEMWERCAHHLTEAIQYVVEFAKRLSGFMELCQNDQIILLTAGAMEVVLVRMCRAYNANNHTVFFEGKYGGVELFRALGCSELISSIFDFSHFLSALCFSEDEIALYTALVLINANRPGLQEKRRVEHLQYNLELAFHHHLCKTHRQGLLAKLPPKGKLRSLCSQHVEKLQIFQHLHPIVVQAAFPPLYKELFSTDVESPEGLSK

| SMILES | Potency | activity change, negative = inhibition |
| --- | --- | --- |
| Cc1cc(N=Nc2ccc3ccccc3c2)ccc1O | 11.2 µM (active) | – |
| COc1cc(Cl)ccc1OCc1cc(C(=O)N(C)CCc2c(C)n[nH]c2C)no1 | inactive | – |
| Oc1ccc2ccccc2c1C=Nc1ccccc1 | inactive | – |
| CC(C)OCCCNC(=O)c1cc(Sc2ccc(F)cc2)nc2ccccc12 | inactive | – |
| Cc1cc(C)nc(NNC2=CC(=O)CC(C)(C)C2)n1 | 17.8 µM (active) | – |
| O=C(NCCN1CCOC1=O)C1CCC(=O)N(CCc2ccc(Cl)cc2)C1 (stereo not given) | inactive | – |
| O=C(N/N=C/c1ccc(OCc2ccccc2)cc1)c1ccc(O)cc1 | 8.91 µM (active) | – |
| CC(C)(C)SCCNC(=O)c1cccc([N+](=O)[O-])c1 | inactive | – |
| O=C(CCN1C(=O)[C@@H]2Cc3ccccc3CN2C1=O)NCc1ccccc1 | inactive | – |
| Cc1ccc(C(=O)NC23CC4CC(CC(C4)C2)C3)c(Cl)c1 | inactive | – |
| O=C(CN1CCN(c2cccc(Cl)c2)CC1)Nc1ccc(S(=O)(=O)N2CCOCC2)cc1 | inactive | – |
| Cc1ccc2c(c1)N(C(=O)CCC(=O)NCc1cccnc1)CCO2 | inactive | – |
| N=c1oc2ccccc2cc1C(=O)NCc1ccccc1 | inactive | – |
| O=C(NCCCN1CCOCC1)c1cc(-c2ccccc2F)no1 | inactive | – |
| COc1cc(NC(=S)NCc2ccco2)c(OC)cc1Cl | 7.08 µM (active) | – |
| COC(=O)c1ccc(NC(=O)CSc2nnc(C3CC3)n2C)cc1 | inactive | – |
| CCOc1ccc(-c2nnc(-c3ccco3)o2)cc1 | 15.8 µM (active) | – |
| C=CCC1=C/C(=C\c2c(N)n3nc(CC(=O)N4CCOCC4)sc3nc2=O)C=C(OC)C1=O | inactive | – |
| Cc1cc(C)c(OCC(=O)N/N=C/c2ccco2)c(C)c1 | inactive | – |
| COc1ccc(C(=O)NCCCN2CCOCC2)cc1Br | inactive | – |
| CC(C)c1ccc(N(C(=O)c2ccco2)C(C(=O)NC2CCCC2)c2cccnc2)cc1 (stereo not given) | inactive | – |
| Cc1cccc(OCC(=O)Nc2ccc(C(=O)O)cc2NC(=O)COc2cccc(C)c2)c1 | inactive | – |
| COc1cc(OC)cc(-c2nc(=S)n3ccsc3n2)c1 | inactive | – |
| O=C(Nc1ccc(-c2cscn2)cc1)C1CCCN(Cc2ccc(CO)o2)C1 (stereo not given) | inactive | – |
| NC(=O)Nc1ccccc1C(=O)NCCc1ccccc1 | inactive | – |
| CC1CCN(C(=O)/C(=C\c2ccccc2F)NC(=O)c2ccccc2)CC1 | inactive | – |
| Cc1cc(C)c(C#N)c(N2CCC(C(N)=O)CC2)n1 | inactive | – |

| SMILES | Potency | activity change, negative = inhibition |
| --- | --- | --- |
| COc1ccc2cc(C(=O)O)n(CC(=O)c3ccccc3)c2c1 | inactive | – |
| CC(C)=CCCC(C)CN1CCC(n2nccc2NC(=O)c2ccccc2)CC1 (stereo not given) | inactive | – |
| COc1ccc(S(=O)(=O)N(CC(=O)N/N=C/c2ccccc2C(=O)O)c2ccccc2OC)cc1 | inactive | – |
| COc1cc(C(C(=O)NC2CCCC2)N(Cc2ccccc2)C(=O)c2snc(C(N)=O)c2N)ccc1O (stereo not given) | inactive | – |
| COc1cc(C(=O)NCc2nnc(SCC(=O)Nc3nc4ccc(C)cc4s3)o2)cc(OC)c1OC | 2.51 µM (active) | – |
| CCOC(=O)c1c(C)[nH]c2c1-c1ccccc1C(=O)C2=O | 3.55 µM (active) | – |
| COc1ccc(C(=O)NC(=S)NC2CCCCC2)cc1 | 2.82 µM (active) | – |
| CCOc1ccccc1CNS(=O)(=O)c1cc(-c2cc(C)no2)ccc1C | inactive | – |
| COC(=O)Cc1ccc(Oc2ncc(C(F)(F)F)cc2Cl)cc1 | inactive | – |
| CCn1c(SCC(=O)NC2CC2)nnc1-c1ccccn1 | inactive | – |
| Cc1ccc2nc(-c3ccncc3)cc(C(=O)Nc3ccncc3)c2c1 | inactive | – |
| O=C(CN1C(=O)COc2ccc(Cl)cc21)N1CCOCC1 | inactive | – |
| Nc1nc(C23CC4CC(CC(C4)C2)C3)cs1 | inactive | – |
| O=C(Nc1nnc(C2CC2)s1)c1cc(Cl)sc1Cl | 11.2 µM (active) | – |
| CN(C)CCCn1c(SCc2ccc(Cl)cc2)nnc1-c1ccncc1 | inactive | – |
| Cc1cccc(NC(=O)c2cccc(C(F)(F)F)c2)c1 | inactive | – |
| COc1cc(NC(=S)N2CCCC(C)C2)cc(OC)c1OC (stereo not given) | inactive | – |
| C=CCNC(=O)c1csc(-c2ccccc2)n1 | inactive | – |
| CC(C)(C)c1cc[n+](-c2[nH]c(=O)sc2/C=N/N=C(\[O-])c2ccccc2)cc1 | inactive | – |
| CC(=O)Nc1ccc(OCC(=O)NCc2ccc(C)cc2)cc1 | inactive | – |
| C=CCn1c(-c2ccccc2OCC)n[nH]c1=S | 10 µM (active) | – |
| COC(=O)c1cccnc1NC(=S)NC(C)C | 1.78 µM (active) | – |
| O=C(CO/N=C/c1ccccc1O)NNC(=O)c1ccccc1Cl | 20 µM (active) | – |
| Cc1ccc2c(c1)N(S(=O)(=O)c1cc(-c3cc(C)no3)ccc1C)CCO2 | inactive | – |
| CCOC(=O)N1CCC(N2Cc3cccc(C(=O)Nc4ccc(S(=O)(=O)N(CC)CC)cc4)c3C2=O)CC1 | inactive | – |
| CCc1ccccc1NC(=O)CSc1nnc(-c2ccncc2)o1 | inactive | – |
| Cc1cc(C)cc(NC(=S)NCCCN2CCOCC2)c1 | inactive | – |

| SMILES | Potency | activity change, negative = inhibition |
| --- | --- | --- |
| CCOC(=O)c1c(C)[nH]c(C)c1S(=O)(=O)NCCCc1ccco1 | inactive | – |
| COc1ccc(C(=O)NC2CC(C)(C)Cc3c2cnn3-c2ccccc2C)o1 (stereo not given) | inactive | – |
| Cc1cc(=O)oc2c3c(cc(OCC(=O)N[C@H](C(=O)O)c4ccccc4)c12)OC(C)(C)CC3 | inactive | – |
| CC1(C)C2CC=C(/C=N/NC(=O)C3CC3)C1C2 (stereo not given) | inactive | – |
| O=C(Nc1sc2c(c1C(=O)O)CCC2)c1ccccc1F | inactive | – |
| COC(=O)CCc1ccccc1S(=O)(=O)N(CCC(=O)OC)Cc1ccccc1 | inactive | – |
| COC(=O)c1cc(OCC(=O)NC2CCCc3ccccc32)cc(C(=O)OC)c1 (stereo not given) | inactive | – |
| Oc1ccccc1C=NC1CCCCC1N=Cc1ccccc1O (stereo not given) | inactive | – |
| CCOc1ccc(N(CC(=O)Nc2cccc(OC)c2)S(C)(=O)=O)cc1 | inactive | – |
| CCCN1CCN(C(=O)CCCNC(=O)c2ccc(Cl)cc2)CC1 | inactive | – |
| CCOC(=O)c1c(-c2ccc(C)cc2)csc1/N=C(\C)C1=C(O)c2ccccc2C1=O | inactive | – |
| O=c1oc2ccccc2cc1-c1csc(Nc2ccc(O)cc2)n1 | inactive | – |
| O=C(O)/C=C\C(=O)Nc1ccc(OCc2ccccc2)cc1 | inactive | – |
| CCCn1nc(NC(=O)C(C)C)c2cc3cc(OC)ccc3nc21 | inactive | – |
| Cc1csc(-c2coc3cc(O[C@@H]4O[C@H](CO)[C@@H](O)[C@@H](O)[C@H]4O)ccc3c2=O)n1 | 3.16 µM (active) | – |
| O=C(c1cccc(Br)c1)N1CCN(C2=NS(=O)(=O)c3ccccc32)CC1 | inactive | – |
| COc1ccc(CN2CC(C(=O)NCCc3ccc(Cl)cc3)CC2=O)cc1 (stereo not given) | inactive | – |
| Cc1ccc(Nc2nc(-c3ccc(O)cc3O)cs2)nc1 | 8.91 µM (active) | – |
| COc1ccc(-c2nn(-c3ccccc3)cc2/C=C\C(=O)N2CCOCC2)cc1[N+](=O)[O-] | inactive | – |
| COc1ccc(C2=NN(C(C)=O)C(c3ccccc3)C2)cc1 (stereo not given) | inactive | – |
| O=C(Nc1cn(-c2ccccc2)nc1-c1ccccc1)c1ccccc1 | inactive | – |
| CCOC(=O)c1cnc(-n2nc(C)cc2C)nc1NNc1cc(C)nc(-c2ccccc2)n1 | 0.1 µM (active) | – |
| CN(C)CCCn1c(=O)n(Cc2ccccc2)c(=O)c2c3c(sc21)CCCCC3 | inactive | – |
| O=C(NCc1ccccc1)C(c1cccnc1)N(C(=O)c1csnn1)c1ccc(F)cc1 (stereo not given) | inactive | – |
| O=C(COc1ccc(-n2cnnn2)cc1)Nc1ccccc1Cl | inactive | – |
| Cc1cc(O)cc(O)c1C(=O)Cc1cnn(-c2ccccc2)c1 | 0.199 µM (active) | – |
| CCOC(=O)c1cc2cc3ccccc3cc2oc1=O | inactive | – |

| SMILES | Potency | activity change, negative = inhibition |
| --- | --- | --- |
| COc1ccc(CCNC(=O)CSCc2ccc(Br)cc2)cc1OC | inactive | – |
| CCN1N=C(c2ccccc2)CCC1=O | inactive | – |
| COC(=O)N/N=C/c1ccc(/C=N/NC(=O)OC)cc1 | inactive | – |
| COc1ccc(C(=O)N2CCCC(C(=O)c3ccccc3OC)C2)cc1OC (stereo not given) | inactive | – |
| CCC1C(=O)NCCN1C(=O)c1ccc2nc(Cc3ccc(OC)cc3)oc2c1 (stereo not given) | inactive | – |
| Cc1c(NC(=O)CSc2nnnn2-c2ccc(C(=O)O)cc2)c(=O)n(-c2ccccc2)n1C | inactive | – |
| Cc1nc([N+](=O)[O-])cn1CC(=O)Nc1ccc(Cl)cc1 | inactive | – |
| Cc1ccc(NC(=O)[C@H](Cc2ccccc2)NC(=O)C2CCNCC2)cc1 | inactive | – |
| Cc1ccc(NC(=O)COc2ccc(/C=N\NC(=O)c3cccnc3)cc2)cc1C | inactive | – |
| COc1ccc(C(=O)NC2CC(C)(C)Cc3c2cnn3-c2ccccc2)c(OC)c1 (stereo not given) | inactive | – |
| CCOC(=O)c1c(C(C#N)C#N)cc(C)nc1C | – | -1.43% [at 10 µM] (inactive) |
| COc1cc(/C=N/n2c(C)n[nH]c2=S)ccc1OCc1ccccc1 | 6.31 µM (active) | – |
| C=CCc1ccccc1OCC(O)CN1CCN(CCO)CC1 (stereo not given) | inactive | – |
| C=CCn1c(SCc2ccccc2)nc2c1c(=O)[nH]c(=O)n2C | inactive | – |
| FC(F)(F)c1nnc2c3ccccc3c(Cl)nn12 | inactive | – |
| COc1ccccc1C(=O)N(C1=NC(C)CS1)c1ccc(Cl)cc1 (stereo not given) | inactive | – |
| C/C(=N\OCC(=O)O)c1ccc(Cl)cc1 | inactive | – |
| S=c1[nH]nc(-c2cccs2)n1/N=C/c1cn(-c2ccccc2)nc1-c1ccc(Cl)cc1 | inactive | – |
| Cc1cc(C)c2c(Cn3ccnc3)cc(=O)oc2c1 | inactive | – |
| COC(=O)CSc1nnc(NC(=O)CCc2ccccc2)s1 | inactive | – |
| COC(=O)c1cc(NC(=O)c2ccco2)ccc1N1CCOCC1 | inactive | – |
| OCC1(CCOc2ccccc2)CCN(Cc2cn[nH]c2-c2ccccc2)CC1 | inactive | – |
| CC1CCCCC1NC(=O)CCS(=O)(=O)c1ccc2c(c1)NC(=O)CO2 (stereo not given) | inactive | – |
| CCCC(O)(CCC)C(=O)NN(C(=O)CCl)c1cccc(C)c1 | 15.8 µM (active) | – |
